The text below walks through data of PubChem BioAssay.

The nature of this test: small-molecule binders of probe aInhba, primary screen, biochemical, small-molecule microarray, 635/667 nm fluorescence (AID 1148).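 Further: score merges 667nm spot fluorescence with signal-to-noise for antibody binding to printed compounds.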 The settings on record: higher = more signal.
For `COCCn1c(C(=O)N2CCCC2)cc2c1C[C@H]1CN(C(=O)c3ccccc3)[C@@](Cc3ccc(OC)cc3)(C(=O)OC)[C@@H]21`, the composite z-score was 0.739.
The figure for `Cc1cc(C)c(C(O)C2C=CC3C(=O)NC(=O)C3N2Nc2ccccn2)c(C)c1` (centres undefined) is 0.0599; for `CC(c1ccccc1)C(O)C1C=CC2C(=O)N(Cc3ccccc3)C(=O)C2N1n1cnnc1` (centres undefined) it is -0.145.
Compound `O=C(NCC(O)CO)[C@@]1(Cc2ccccc2)N=C(c2ccc(OCCCO)cc2)O[C@H]1c1ccccc1` (some centres undefined) gave a composite z-score of 1.03.
The compound `CC(c1ccccc1)C(O)C1C=CC2C(=O)N(c3ccccc3)C(=O)C2N1Nc1ccccc1F` (centres undefined) returned a composite z-score of -0.125.
On to `C=CC[C@@]1(C(=O)NCc2ccccc2)N=C(c2ccc(OCCCO)cc2)O[C@@H]1c1ccccc1CN=[N+]=[N-]`, for which the composite z-score came out at 0.122.
The compound `C=CCN1C(=O)[C@]2(Cc3ccccc31)N=C(c1ccc(OCCCO)cc1)O[C@@H]2c1ccccc1` returned a composite z-score of -0.0645.
To `CCCCC(=O)N(Cc1ccccc1F)[C@@H]1CC(C(=O)NCCO)=C[C@H](Oc2c(I)cc(CO)cc2OC)[C@H]1O` belongs 0.0541.
Compound `Cc1c(NC(=O)/C(C#N)=C/C=C/c2ccccc2)c(=O)n(-c2ccccc2)n1C` came in with a composite z-score of 0.0018.
In the case of `CC(C)(C)OC(=O)CC[C@]1(C(=O)NCC(O)CO)N=C(c2ccc(OCCCO)cc2)O[C@H]1c1ccccc1CN=[N+]=[N-]` (some centres undefined), the composite z-score came to 0.496.
For the compound `CCCC[C@@H]1C[C@H]1[C@@H](NC(=O)c1ccco1)c1ccccc1`, the composite z-score is -0.258.
In turn, `NC(=O)NCC#Cc1ccc2c(c1)[C@]1(C(=O)N2)[C@H](c2ccccc2OCCO)N2[C@H](c3ccccc3)[C@H](c3ccccc3)OC(=O)[C@H]2[C@@H]1C(=O)N1CCCCCCC1` came in with a composite z-score of 1.88.
The figure for `C=C(COC)C(=O)CC[C@H](OC(=O)c1cccnc1)c1ccccc1OCCO` is 0.0705; for `C=C(C(=O)CC[C@@H](OC(=O)c1cccnc1)c1ccc(CO)o1)C(C)C` it is 0.209.
To `O=C1O[C@H](c2ccccc2)[C@H](c2ccccc2)N2[C@H]1[C@@H](C(=O)Nc1nc3ccccc3s1)[C@]1(C(=O)Nc3ccc(C#CC4=CCCCC4)cc31)[C@H]2c1ccc(OCCO)cc1` belongs 0.417; to `COCCOC(=O)N1C(=O)[C@@]2(c3cc(C#Cc4ccc(OC)cc4)ccc31)[C@H](C(N)=O)[C@H]1C(=O)O[C@H](c3ccccc3)[C@H](c3ccccc3)N1[C@@H]2c1ccc(O)cc1`, 0.295.
The figure for `CN1C(=O)C2C(C1=O)C1C=C(c3ccc(CO)cc3)C2C(C2CC2)N1Cc1sc2ccccc2c1Cl` (centres undefined) is 0.432.
For the compound `CC1CC/C=C\[C@H]2OC34C=CCN(Cn5nnc6ccccc65)C(=O)[C@H]3N(CCCO)C(=O)[C@@H]4C2C(=O)O1` (some centres undefined), the composite z-score is -0.157.
To `O=P(NCC1(CC2(c3ccccc3)CO2)CC1)(c1ccccc1)c1ccccc1` (centres undefined) belongs -0.0448.
The figure for `CCOC(=O)C1=CC[C@@H](c2ccccc2)N(S(=O)(=O)c2ccc(C)cc2)[C@H]1c1ccc(C#N)cc1` is 0.066.
The figure for `COc1cc(NN2C(C(O)c3ccccc3)C=CC3C(=O)N(c4ccccc4)C(=O)C32)cc(OC)c1OC` (centres undefined) is 0.0829.
`Cn1c2c(c3ccccc31)C(=O)C1NC2C=CC1(C)C(=O)OCc1ccccc1` (centres undefined) gave a composite z-score of 0.0442.
For the compound `Cc1ccc(S[C@]2(C(=O)NCCN3CCOCC3)CC(=O)N(C3CCCCC3)[C@@H]2c2ccc(CO)cc2)cc1`, the composite z-score amounted to 0.0422.
To `COCCOC(=O)N1C(=O)[C@@]2(c3cc(C#CC4=CCCCC4)ccc31)[C@H](c1ccc(OCCO)cc1)N1[C@H](c3ccccc3)[C@H](c3ccccc3)OC(=O)[C@H]1[C@@H]2C(=O)Nc1nc2ccccc2s1` belongs -0.0178.
